From PubChem BioAssay AID1984 (Sanford-Burnham Center for Chemical Genomics, 2009)
Screen size: about 290,000 compounds; about 35 (0.01%) were called active.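 The calls were made as follows: active = EGFP signal decrease of at least 30% at 10 µM or well 3 SD below plate mean, unless failing retest; inactive = the rest, including hits failing retest or dose response.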 Only a selection was taken, and actives are over-represented in it overall.

Target: p/CIP-EGFP fusion (nuclear receptor coactivator 3, mouse) (UniProt Q05BA5)
Sequence (Q05BA5 1-1403): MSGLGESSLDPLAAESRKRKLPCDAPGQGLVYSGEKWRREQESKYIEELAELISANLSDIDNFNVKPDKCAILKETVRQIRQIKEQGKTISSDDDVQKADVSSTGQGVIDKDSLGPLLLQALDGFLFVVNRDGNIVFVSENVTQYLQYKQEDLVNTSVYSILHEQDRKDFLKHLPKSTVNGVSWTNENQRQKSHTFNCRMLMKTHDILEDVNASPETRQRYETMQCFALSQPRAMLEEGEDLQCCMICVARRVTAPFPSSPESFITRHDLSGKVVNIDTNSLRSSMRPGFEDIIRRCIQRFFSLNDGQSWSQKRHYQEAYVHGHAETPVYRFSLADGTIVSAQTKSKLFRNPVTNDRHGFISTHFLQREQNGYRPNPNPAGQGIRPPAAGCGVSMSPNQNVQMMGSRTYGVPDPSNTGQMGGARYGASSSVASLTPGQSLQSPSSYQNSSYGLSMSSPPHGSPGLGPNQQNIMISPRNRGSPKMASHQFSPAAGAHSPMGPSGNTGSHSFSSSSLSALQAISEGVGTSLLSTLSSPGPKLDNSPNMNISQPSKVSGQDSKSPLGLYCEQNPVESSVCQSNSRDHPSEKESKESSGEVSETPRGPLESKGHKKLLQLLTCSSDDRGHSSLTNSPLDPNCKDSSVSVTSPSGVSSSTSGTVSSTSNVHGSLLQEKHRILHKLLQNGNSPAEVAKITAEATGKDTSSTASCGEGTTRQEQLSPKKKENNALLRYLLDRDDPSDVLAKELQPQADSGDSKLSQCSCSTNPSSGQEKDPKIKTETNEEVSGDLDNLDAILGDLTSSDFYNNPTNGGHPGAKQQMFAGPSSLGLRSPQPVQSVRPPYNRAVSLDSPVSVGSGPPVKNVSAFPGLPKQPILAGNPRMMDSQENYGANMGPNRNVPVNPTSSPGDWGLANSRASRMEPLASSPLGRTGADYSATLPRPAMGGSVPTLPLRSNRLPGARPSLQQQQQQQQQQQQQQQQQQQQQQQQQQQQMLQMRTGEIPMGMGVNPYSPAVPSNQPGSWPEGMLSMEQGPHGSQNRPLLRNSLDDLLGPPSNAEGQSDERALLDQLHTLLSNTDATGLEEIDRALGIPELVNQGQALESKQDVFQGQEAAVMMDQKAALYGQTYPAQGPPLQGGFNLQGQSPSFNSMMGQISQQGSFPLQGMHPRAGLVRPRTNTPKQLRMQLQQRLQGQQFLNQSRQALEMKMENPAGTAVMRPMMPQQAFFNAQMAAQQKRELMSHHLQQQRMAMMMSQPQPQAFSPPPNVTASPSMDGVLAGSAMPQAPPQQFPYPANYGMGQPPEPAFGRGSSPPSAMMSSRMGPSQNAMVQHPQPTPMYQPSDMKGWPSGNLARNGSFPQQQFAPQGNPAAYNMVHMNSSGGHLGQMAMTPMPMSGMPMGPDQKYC
Assay: p/CIP-EGFP fusion destabilizers, primary screen, fluorescence, F442A cells (AID 1984)
Conditions: 16 h, at 10 µM, stronger effect = higher value

Decrease of EGFP signal, inactive:
CC(NCCc1ccc(S(N)(=O)=O)cc1)C(=O)NCc1ccccc1 (stereo unspecified) -40%, O=S(=O)(NC1CC2CCC1C2)c1ccc(Cl)cc1 (stereo unspecified) -15.4%, COc1ccccc1NC(=S)N1CCN(c2ccc(F)cc2)CC1 -2%, CCCOc1ccc(Cc2c(O)nc(N)[nH]c2=O)cc1C -10.4%, CC1(C)CCSC(/C=C/c2ccccc2)=N1 -5.5%, CSc1ccc(/C=C/C(=O)NC23CC4CC(CC(C4)C2)C3)cc1 0.4%, COCc1c(C(=O)N/N=C(\C)c2ccncc2)nnn1-c1nonc1N 1.8%, O=S(=O)([N-]c1nc2ccccc2nc1-[n+]1ccc(Cc2ccccc2)cc1)c1ccc(Br)s1 -27.8%, CCCc1cc(C(=O)N2CCCC(CO)(CCCc3ccccc3)C2)n(C)n1 (stereo unspecified) -7.2%, COc1ccc2[nH]c(C(=O)N/N=C/c3cc(OC)c(OC)c(OC)c3)cc2c1 -8.7%, Cc1ccc(NS(=O)(=O)c2cc3c(cc2C)NC(=O)CO3)cc1 -4.5%, CCOCCc1nn2c(=O)cc(CSCC(=O)Nc3cccc(C)c3C)nc2s1 4.4%, COc1ccc(N2CCC(N3CCN(C)C(CCO)C3)CC2)cc1 (stereo unspecified) 13.5%, O=C(NCc1ccccc1)C(c1cccnc1)N(C(=O)c1csnn1)c1ccc(F)cc1 (stereo unspecified) -5.9%, Cc1cc2c(=O)n(CC(=O)NCC(=O)Nc3ccc(C(C)C)cc3)cnc2s1 3.7%, COC(=O)c1sc(-c2ccc(C(C)(C)C)cc2)cc1NC(=O)/C=C/C(=O)O -12.7%, O=C(O)/C=C/C(=O)NNc1ccc([N+](=O)[O-])cc1 -13%, Nc1nc(Nc2ccccc2F)nc(NC2CCCCC2)c1[N+](=O)[O-] -4.1%, COc1ccc(CN2CCN(Cc3ccc(OC)c(OC)c3OC)CC2)cc1 -4.7%, C=CCSc1nnc(N2C(=O)C(O)=C(C(=O)c3ccco3)C2c2ccc(F)cc2)s1 (stereo unspecified) -15.4%, Cc1ccc(CNC(=O)CCC(=O)N2CC(C)Sc3ccccc32)cc1 (stereo unspecified) -1.6%, CC(C)CC(O)C1CCN(C(=O)CCc2nnc(-c3ccc4c(c3)OCO4)o2)CC1 (stereo unspecified) -14.9%, O=C(c1ccc2nc(N3CCOCC3)sc2c1)N1CCN(c2ccc(Cl)cc2)CC1 -11.7%, COc1ccc(C(C(=O)NCC2CCCO2)N(C(=O)Cn2nnc3ccccc32)c2ccc(NC(C)=O)cc2)cc1OC (stereo unspecified) -4.9%, O=C(c1cc(COc2ccc(F)cc2F)on1)N1CCOCC1 -0.2%, O=C(NCc1ccco1)/C(=C/c1cccc([N+](=O)[O-])c1)NC(=O)c1ccco1 1%, Cc1ccccc1N1CCN(C2CCCN(C(=O)c3ocnc3C)C2)CC1 (stereo unspecified) -18.6%, COc1cc(/C=N/NC(=O)c2cccnc2)ccc1OC(=O)c1cccc(Br)c1 -4.4%, CS(=O)(=O)N(CC(=O)Nc1ccc(F)cc1)C1CCCCC1 -0.5%, CC(C)CNC(=O)COC(=O)c1ccccc1OCC(=O)Nc1ccc(Br)cc1 -13.9%, Cc1c(C(=O)NCCN(C)C)oc2ccc(S(=O)(=O)N3CCCC3)cc12 -12.5%, O=C(Nc1ccc(C(=O)O)cc1)/C(=C\c1ccccc1)NC(=O)c1ccc(Br)cc1 -17.7%, Cc1c(Cl)c([N+](=O)[O-])nn1CC(=O)NCCCN1CCOCC1 5.3%, COc1cc(/C=C2\C(=N)N3N=C(CC(=O)N4CCOCC4)SC3=NC2=O)cc(OC)c1OC -17%, O=C(NC(=S)Nc1ccc2oc(=O)ccc2c1)c1ccc(-c2cccc(Cl)c2Cl)o1 -4.3%, CN(C)CCN(Cc1ccccc1)S(=O)(=O)c1csc(C(N)=O)c1 15.1%, COC(=O)C1CCCCN1C(=O)c1ccc(OC2CCN(C(C)=O)CC2)c(OC)c1 (stereo unspecified) 0.9%, O=C(Cc1ccccc1Cl)N1CCOCC1 -2.9%, Cc1c2cnn(CC(=O)NCCCN3CC(C)CC(C)C3)c(=O)c2c(C)n1Cc1ccc(Cl)cc1 (stereo unspecified) 0.5%, CCCC[C@H]1COCCS(=O)(=O)N1Cc1cccc(Cl)c1 -5.5%, O=C1COc2ccc(S(=O)(=O)NCCc3ccc(Cl)cc3)cc2N1 8.8%, Cc1cc(NC(=O)c2ccco2)c(=O)n(Cc2c(F)cccc2Cl)c1 -5.8%, Cc1cc(S(=O)(=O)Nc2ccc(C(=O)NCC(c3ccco3)N3CCCC3)cc2)ccc1F (stereo unspecified) -3%, COc1ccc(CCNc2ncnc3c2nnn3Cc2ccccc2)cc1 -4%, COc1ccc(Cc2nnc(N/N=C/c3ccccc3O)[nH]c2=O)cc1OC -4%, O=C(NNC1=C(C(=O)C(F)(F)F)CCC1)c1ccncc1 -15.9%, Cc1ccnc(N2C(=O)c3ccc([N+](=O)[O-])cc3C2=O)c1 -1.5%, COc1ccc2c(C(=O)c3ccc(C)cc3)n(CCC(N)=O)[n+]([O-])c2c1 -5.8%, CC(C)C(C(=O)NCc1ccco1)N(CC1CCCO1)C(=O)CNS(=O)(=O)c1ccc(F)cc1 (stereo unspecified) -1.5%, Cc1cccc(NC(=O)NC2(C)CCS(=O)(=O)C2)c1 (stereo unspecified) -6.6%, O=C(O)C1CCCN1S(=O)(=O)c1ccc(Br)cc1 (stereo unspecified) -0.2%, Cc1ccc(C)c(N2CCN(S(=O)(=O)c3c(C)[nH]c(C)c3C(=O)N3CCCC3)CC2)c1 3.6%, O=C(NCc1ccncc1)C1CCCN(S(=O)(=O)c2ccc(Br)cc2)C1 (stereo unspecified) -8.8%, COc1ccc(NS(=O)(=O)c2cccc3nsnc23)cc1Cl -11.8%, COc1ccc(C(=O)C2CCCN(C(=O)c3cc4nc(C)cc(C)n4n3)C2)cc1F (stereo unspecified) -9.2%, CCn1c(SCC(=O)NC2CC2)nnc1-c1ccccn1 0.1%, Cc1nc2cc(C(F)(F)F)ccc2n1CCNc1nc(-c2cc(Cl)c(N)c(Cl)c2)cs1 -2.4%, COc1ccc(OC)c(C(=O)NC(CC(N)=O)c2ccc(N3CCC(N4CCCCC4)CC3)c([N+](=O)[O-])c2)c1 (stereo unspecified) -7.7%, COCCCNc1nc2c(-c3cccc(C)c3)nnn2c2ccc(Cl)cc12 -12%, O=Cc1c(NCCCN2CCCC2=O)c2ccccc2[nH]c1=O -1.8%, Cc1c(S(=O)(=O)N2CC(C)CC(C)C2)c(=O)n(C)c(=O)n1C (stereo unspecified) 4.7%, O=C(O)CCCCCNc1ncnc2ccc(Br)cc12 -16.6%, O=C(C[n+]1cc(Br)cc2ccccc21)c1ccc(F)cc1 -1.9%, O=C(COc1cccc(Cl)c1)NCc1ccccc1 -3.1%, Cc1ccc(C(=O)N/C(=C\c2cn(C)c3ccccc23)C(=O)N2CCN(C)CC2)cc1 3.7%, COc1ccc(NC(=O)CSc2nc(SC)ns2)c(OC)c1 -9.3%, Cc1ccc(N(Cc2cc(=O)[nH]c3ccccc23)C(=O)CCl)cc1 -8.8%, O=C(NCCCn1ccnc1)/C(=C\c1ccccc1F)NC(=O)c1ccccc1 -21.2%, C=CCNC(=O)c1ccc2c3n(nc2c1)-c1ccc(C)cc1CO3 -3.3%, CC(C)(C)NC(=O)C(c1ccc(Cl)cc1)N(CCO)C(=O)c1snc(C(N)=O)c1N (stereo unspecified) 2.5%, COc1ccc(C2Nc3ccccc3C(=O)N2c2ccc(Cl)cc2)cc1Cn1cc([N+](=O)[O-])cn1 (stereo unspecified) -4.3%, COC(c1ccccc1)(c1ccccc1)C(Oc1nc(C)cc(C)n1)C(=O)O (stereo unspecified) 0%, CC(Sc1nnnn1C)C(=O)NC(=O)NC1CCCCC1 (stereo unspecified) 12.9%, CC(C)(C)OC(=O)NC(Cc1ccccc1)C(=O)NC(CSC1CCCCO1)C(=O)NN (stereo unspecified) 1%, O=C(NCCC1=CCCCC1)c1ccc(Cl)c([N+](=O)[O-])c1 -6.4%, Cc1cccc(-c2nc3ccc(C(=O)NCCN4CCN(C)CC4)cc3nc2-c2cccc(C)c2)c1 -5%, CCOc1cc(CN2CCCC(CO)(Cc3ccc(F)cc3F)C2)ccc1OC (stereo unspecified) -5.3%, COc1cccc(NC(=O)NCCN2CCCCC2)c1 -6.2%, CC(C)NC(=O)N1CCN(c2ccncc2S(=O)(=O)N2CCCCC2)CC1 5.9%, COc1cc(NC(=O)c2ccc(-c3csc(C)n3)cc2)c(OC)cc1Cl -15.5%, Nc1c(N(CCO)C(=O)C2CCCCC2)c(=O)[nH]c(=O)n1Cc1ccccc1 -13.9%, CCOc1ccccc1N1CCN(C(=O)c2ccc3[nH]c(C)c(C)c3c2)CC1 6.3%, C=CCc1cc(C)ccc1OCCCn1ccnc1 10.1%, CCCN(CCC)S(=O)(=O)c1ccc(C(=O)N2CC3CCC(CC3)C2)cc1 -5.7%, C=CCn1c(C23CC4CC(CC(C4)C2)C3)n[nH]c1=S -8.9%, COc1ccccc1NC(=O)CSc1nnc(CNC(=O)c2ccccc2F)o1 -0.3%, Cc1[nH]c2ccccc2c1C(=O)CN1CCCC(C)C1 (stereo unspecified) -10.8%, CCOc1ccc2c(c1)c(=O)c(S(=O)(=O)c1ccc(C)cc1)cn2CC -6%, OC(CNC1CCCC1)COc1ccc(F)cc1 (stereo unspecified) 26.4%, O=C(NCCc1ccccc1)c1ccc2c(c1)N(Cc1ccccc1)CCS2 5.5%, NC(=O)CC(NC(=O)Cc1ccc(Br)cc1)c1ccc(NC2CC3CCC2C3)c([N+](=O)[O-])c1 (stereo unspecified) 3.9%
